The text below walks through data of PubChem BioAssay (NCATS).

The structures appear in SMILES notation. Activity calls are given as the source filed them. Entries that show only a call come without a potency. The call rests on the fitted dose curve; in most records, active means well fitted inhibition curve with a large enough effect; inconclusive means small, poorly fitted or top-dose-only effect; inactive means flat fitted curve, though single readings scatter.
Potency means the concentration at half of the fitted maximal effect.

Chain of Phosphoglycerate kinase, glycosomal (Trypanosoma brucei brucei) (P07378 whole entry, looked up): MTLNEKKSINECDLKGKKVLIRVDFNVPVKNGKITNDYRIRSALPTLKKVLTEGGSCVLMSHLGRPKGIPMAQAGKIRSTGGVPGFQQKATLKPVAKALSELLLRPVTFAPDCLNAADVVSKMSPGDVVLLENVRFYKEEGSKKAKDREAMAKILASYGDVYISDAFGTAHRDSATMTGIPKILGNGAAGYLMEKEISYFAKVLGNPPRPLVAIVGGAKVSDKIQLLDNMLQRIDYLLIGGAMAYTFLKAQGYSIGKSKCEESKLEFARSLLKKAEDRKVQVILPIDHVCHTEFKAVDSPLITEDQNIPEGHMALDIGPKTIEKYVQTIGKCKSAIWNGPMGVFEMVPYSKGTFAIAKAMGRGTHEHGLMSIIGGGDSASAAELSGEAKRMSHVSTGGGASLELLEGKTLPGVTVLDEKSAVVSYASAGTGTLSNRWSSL

For this test, the target named is Phosphoglycerate kinase, glycosomal (Trypanosoma brucei brucei) (UniProt P07378). The experiment in a line: qHTS Validation Assay to Find Inhibitors of Phosphoglycerate Kinase (AID 504547). The note with it: enzymatic PGK inhibition, coupled luminescence read-out; series mostly up to 57.5 µM. The text has this:
NIH Molecular Libraries Probe Production Network [MLPCN]
NIH Chemical Genomics Center [NCGC]
PI Name: Malcolm Walkinshaw, University of Edinburgh
Several species of the Trypanosomatidae family of parasitic protozoans cause a spectrum of diseases
throughout the tropical and subtropical world. Sleeping sickness, caused by two subspecies of Trypanosoma brucei, is endemic to areas of sub-Saharan Africa, while Chagas disease, a manifestation of Trypanosoma cruzi infection, is prevalent throughout Central and South America. In addition, many species of Leishmania are responsible for a range of cutaneous and visceral diseases, causing ulcers, destructive lesions and kalaazar, a lethal infection of the viscera. Collectively, these organisms infect 30 million people worldwide (~500 million live in endemic areas), and account for ~130,000 deaths annually. Given their debilitating and prevalent nature, trypanosomatid parasites impose a heavy medical, economic and social burden on entire populations, primarily in the developing world. The problem is further exacerbated by the fact that existing treatments have progressed little in the past 50 years, and current drugs show high toxicity and poor efficacy.
Blood-stream stages of T. brucei are entirely dependent on glycolysis as a source of ATP, and the tricarboxylic acid cycle and oxidative phosphorylation are both repressed. Glycolysis in axenically cultured T. cruzi, representing the intracellular pathogenic stage, is also essential for these parasites. […] Previous studies have shown that the glycolytic enzyme, phosphoglycerate kinase (PGK), is a viable target for drugs to kill these parasites.
NCGC Assay Protocol Summary:
Briefly, 3ul of substrate/PGK buffer (columns 1,2,5-48) are dispensed into Greiner white solid bottom 1536-well assay plates; columns 3-4 receive only TEA buffer as 0x PGK controls. Compounds are then transferred via Kalypsys pin tool equipped with 1536-pin array (10nl slotted pins, V&P Scientific, San Diego, CA). Following addition of compound, 1ul of GAPDH (100nM final concentration, all columns) is added to initiate the reaction (this upstream coupling enzyme is necessary for in-well production of PGK substrate, 1,3-bisphosphoglycerate (1,3-BPG), which is unstable and not commercially available). The plates are then incubated at room temperature for 60 minutes. Kinase-Glo Plus reagent is added (2ul) and plates incubated for 10 minutes, before being transferred to a ViewLux high-throughput CCD imager (PerkinElmer) wherein single end-point measurements of luminescence are acquired using a clear filter. All reagents are diluted in an assay buffer consisting of 100mM TEA (pH 7.6), 5mM MgCl2 and 0.01% Tween-20.
In general terms: qHTS replaces the single test concentration by a dilution series.
On to `CCCCCCC(=O)OC1CC(C)(C)NC(C)(C)C1`, for which the Potency result was “inactive”. As for `C#CCn1c(=O)c2c(ncn2C)n(C)c1=O`, the Potency result was “inactive”. The value for `N=C(N)c1ccc(N)cc1` was “inactive”; that for `CC(=O)O[C@H]1Cc2ccccc2N(C(N)=O)c2ccccc21` was “inactive”. The entry for `NC1(C(=O)O)CCCCC1` is “inactive”.

For the compound `COc1cc(CC(=O)O)ccc1O`, the Potency entry is “inactive”. The value for `CN(C)CCC(c1ccc(Br)cc1)c1ccccn1` (stereo not given) was “inactive”; that for `CC#CCOC(=O)c1c(C)nc2sc3c(c2c1N)CCC(O)C3` (stereo not given) was “inactive”; that for `O=C(O)/C=C/c1ccc(O)c(O)c1` was “inactive”.

With `NC(=O)c1cc[n+](CC2=C(C(=O)O)N3C(=O)[C@@H](NC(=O)[C@@H](c4ccccc4)S(=O)(=O)[O-])[C@H]3SC2)cc1`, the Potency result is “inactive”. The value for `Cc1nc(N=Nc2ccc(S(=O)(=O)O)cc2S(=O)(=O)O)c(COP(=O)(O)O)c(C=O)c1O` was “inactive”; that for `Nc1ncnc2c1c(-c1ccc(Oc3ccccc3)cc1)cn2C1CCCC1` was “inactive”. The entry for `N#Cc1cc2nc(O)c(O)nc2cc1[N+](=O)[O-]` is “inactive”; for `COCc1nc2c([nH]1)c(=O)n(C)c(=O)n2CC(C)C` it is “inactive”; for `O=C1C2C=CC=CC2=NC(=S)N1CCN1CCC(=C(c2ccc(F)cc2)c2ccc(F)cc2)CC1` (stereo not given) it is “inactive”. The figure for `O=c1cc(O)cc(/C=C/c2ccc(O)c(O)c2)o1` is 1690 nM (active); for `CCCn1c(=O)c2c(ncn2C)n(CCC)c1=O` it is “inactive”; for `CN1CCCC1CCOC(C)(c1ccccc1)c1ccc(Cl)cc1` (stereo not given) it is “inactive”. Regarding `NCCCNCCCCNCCCN`, the Potency result is “inactive”.

On to `NC(=Nc1ccccc1)NC(=O)c1nc(Cl)c(N)nc1N`, for which the Potency result was “inactive”.

With `O=C1NC(=O)c2cc(Nc3ccccc3)c(Nc3ccccc3)cc21`, the Potency entry was “inactive”. The value for `O=C(O)CCC/C=C\C[C@@H]1[C@@H](/C=C/[C@H](O)C2Cc3ccccc3C2)[C@@H](F)C[C@@H]1O` was “inactive”. On to `N#Cc1cc([N+](=O)[O-])c2sc(C(N)=O)[n+]([O-])c2c1`, for which the Potency result was “inactive”. Turning to `O=c1onc2cnc3ccccc3n12`, the Potency entry is “inactive”. In the case of `NCCC1CCCC(CCN)N1` (stereo not given), the Potency result is “inactive”. The entry for `C[C@]12C=CC(=O)C=C1CC[C@@H]1C2=CC[C@]2(C)[C@@H](C(=O)CN3CCN(c4cc(N5CCCC5)nc(N5CCCC5)n4)CC3)CC[C@@H]12` is “inactive”; for `Cc1cccc(C)c1OCC(N)C(C)C` (stereo not given) it is “inactive”; for `Cn1c(=O)c2[nH]c(-c3ccc(S(=O)(=O)O)cc3)nc2n(C)c1=O` it is “inactive”. The value for `N[C@@H](Cc1ccc(O)c(I)c1)C(=O)O` was “inactive”; that for `CC(N)=NCCCC[C@@H](N)C(=O)O` was “inactive”; that for `O=C(O)C1=CCNCC1` was “inactive”. For the compound `c1ccc2c(c1)CC(N1CCN(c3cccc4c3OCCO4)CC1)C2`, the Potency result is “inactive”.

Take `O=C(O)[C@H]1NCCC[C@H]1C(=O)O`: the Potency result was “inactive”. The value for `Cc1ccccc1/C=C/C1=NCCN1` was “inactive”; that for `O=c1[nH]c(=S)[nH]c(-c2ccccc2)c1Cc1c(O)ccc2ccccc12` was “inactive”. `O=c1ccc2c(OCCCCc3ccccc3)c3ccoc3cc2o1`: the Potency entry is “inactive”.

For the compound `O=C(N[C@@H](Cc1ccccc1)C(=O)CCl)OCc1ccccc1`, the Potency result was “inactive”.

Consider `CC(C)NC[C@H](O)COc1ccc(CC(N)=O)cc1`, for which the Potency entry was “inactive”. The value for `CC(C)(CO)Cc1cc(C(C)(C)C)c(O)c(C(C)(C)C)c1` was “inactive”; that for `Oc1ccc(Cn2cc[nH]c2=S)cc1` was “inactive”.
